# Assay outcomes as filed in PubChem BioAssay.
# A selection: hits, their analogues and other compounds. The true share with any hit is near 3.4%.
# Tau fibril ThT – inhibitors of human tau fibril formation, thioflavin T binding; P10636; recombinant tau K18 P301L, heparin-induced fibrillization, ThT fluorescence; actives 2.1% (n = 270,000); Potency, µM (highest dose often 57.4 µM), inactives show at the top dose activity, negative = inhibition, most hits filed as inhibitors; AID 1460; further: nearly all actives have a fitted effect of over 55% in size
# Target sequence (P10636 561-689 P618L limits assumed): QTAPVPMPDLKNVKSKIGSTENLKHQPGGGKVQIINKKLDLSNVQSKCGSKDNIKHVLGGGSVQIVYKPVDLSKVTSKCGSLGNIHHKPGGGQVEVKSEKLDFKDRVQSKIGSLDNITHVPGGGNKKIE
#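 Using a mix of unlabeled (15 uM) and Alexa 594-labeled (0.24 uM) tau K18 P301L, heparin-triggered fibrillization over 6 hr at 37 C was scored by ThT fluorescence.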
# Tau FP inhib – tau fibrillization inhibition (FP); P10636; K18 P301L tau heparin fibrillization, Alexa594 FP, 6 h; Potency, µM (top dose mostly 57.7 µM), inactives show top-dose activity, negative = inhibition, usual class: inhibitors; actives 0.39% (n = 280,000); AID 1468; further: nearly all actives have a fitted effect of over 55% in size
#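 Human tau K18 […] P301L fragment, 15 uM unlabeled plus 0.24 uM Alexa 594-labeled tau (final), with compound and 20 uM heparin in 100 mM sodium acetate pH 7; 6 hr at 37 C, then Alexa 594 FP read.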
# RGS12 GoLoco inh – inhibitors of human Gai1-RGS12 GoLoco interaction (red fluorophore). actives 0.44% (n = 230,000). Potency, µM (top dose mostly 61.6 µM), for inactives: top-dose activity, negative = inhibition, usual class: inhibitors. P63096. Gai1:RGS12 GoLoco peptide FP, rhodamine, 10 min; active means well fitted inhibition curve with a large enough effect, not every such curve was filed as active; inactive means no such curve, though single readings can be large or run the other way; further: nearly all actives have a fitted effect of over 30% in size
# Tau fluor cs – counter-screen for tau fibril formation inhibitors. tau K18 P301L (four-repeat tau fragment) Alexa594 fluorescence, heparin fibrillization. actives 0.93% (n = 280,000). Potency, µM (highest dose often 57.7 µM), without a hit: at the top dose activity change, negative = decrease; further: nearly all actives have a fitted effect of over 55% in size
#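 Human K18 P301L tau (15 uM unlabeled plus 0.24 uM Alexa 594-labeled, final) in 100 mM sodium acetate pH 7 was mixed with compound and 20 uM heparin and incubated 6 hr at 37 C.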
# JMJD2E inh – JMJD2E (human) inhibition | JMJD2E catalytic domain, FDH-coupled NADH fluorescence (FDH is formaldehyde dehydrogenase) | AID 2147 | actives 1.6% (n = 230,000) | Potency, µM (doses to about 57.1 µM), for the others: at the highest dose activity change, negative = inhibition, most hits filed as inhibitors | B2RXH2; active means well fitted inhibition curve with a large enough effect, not every such curve was filed as active; inconclusive means small, poorly fitted or top-dose-only effect, or another doubt; inactive means no such curve, though single readings can be large or run the other way;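 further: 0% = wells with enzyme and -100% = buffer wells without enzyme; nearly all actives have a fitted effect of over 50% in size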
# Target sequence (B2RXH2 1-337 limits assumed): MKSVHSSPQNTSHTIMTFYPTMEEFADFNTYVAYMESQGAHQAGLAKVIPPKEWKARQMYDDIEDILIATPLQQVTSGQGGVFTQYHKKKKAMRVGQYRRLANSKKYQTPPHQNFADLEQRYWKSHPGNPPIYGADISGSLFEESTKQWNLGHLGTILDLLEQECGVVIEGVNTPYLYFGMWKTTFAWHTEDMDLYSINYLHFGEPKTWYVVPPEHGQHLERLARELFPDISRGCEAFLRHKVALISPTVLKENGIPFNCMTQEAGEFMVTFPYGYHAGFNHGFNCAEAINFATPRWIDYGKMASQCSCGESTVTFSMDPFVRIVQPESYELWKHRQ
# The depositor's hits bear a star; ? = inconclusive; . = no result given; [ ] = another dose, or the depositor's remark. Unless noted, the call rests on the fitted dose curve; in most records, active means well fitted curve in the direction sought with a large enough effect; inconclusive means small, poorly fitted or top-dose-only effect, or another doubt; inactive means no such curve, though single readings can be large; an effect the other way counts as inactive or inconclusive. Unless noted, on the % scale 0 is the no-effect control and ±100 the full control effect; potency means the concentration at half of the fitted maximal effect.
SMILES,Tau fibril ThT,Tau FP inhib,RGS12 GoLoco inh,Tau fluor cs,JMJD2E inh
Fc1ccc(-c2nc(Nc3cccc(C(F)(F)F)c3)nc3c2COc2ccccc2-3)cc1,?,?,.,-29%,.
COc1cc2c(cc1OC)-c1c(OC)c(OC)cc3ccnc(c13)C2=O,7.1µM*,-21%,0%,?,?
Cc1cc(C)c(S(=O)(=O)NCC(c2ccco2)N2CCOCC2)c(C)c1 (stereo not drawn),-1%,-5%,.,-7%,.
CCOC(=O)c1sc2cc([N+](=O)[O-])cc(SCCO)c2c1N,2.2µM*,4%,12%,-26%,-9%
COc1ccccc1NC(c1cccnc1)c1ccc2cccnc2c1O (stereo not drawn),?,-11%,-5%,-14%,11µM*
O=C(O)c1cc(NN=Nc2ccc(Br)cc2)cc([N+](=O)[O-])c1,14µM*,1%,3%,-28%,?
CC(C)(C)c1ccc(C(=O)Nc2ccc(NC(=O)c3ccc(Cl)c(Cl)c3)cc2)cc1,-6%,-15%,.,-8%,.
Cc1cccc(Nc2nc(-c3ccncc3)cs2)c1,?,?,-2%,?,3%
Cc1ccc(NC(=O)CN2C(=O)N/C(=C/c3cccn3-c3ccc(C(=O)O)cc3)C2=O)cc1,-8%,4%,7%,-5%,?
O=[N+]([O-])c1ccccc1NCc1c(O)ccc2ccccc12,?,-13%,-6%,13µM*[quencher],?
Cc1ccc2occ(-c3cc(-c4ccc(F)cc4)nc4c3COc3ccc(F)cc3-4)c(=O)c2c1,6%,-17%,.,0%,.
CSc1cccc(N2C(=O)N(CC(=O)NCc3ccccc3Cl)c3ccccc3S2(=O)=O)c1,17%,?,.,2%,.
COc1ccc2c(c1)-c1nc(NC(=O)c3cc(OC)c(OC)c(OC)c3)sc1CC2,-12%,4%,.,?,.
COc1ccc(C(=O)/C=C/c2cccs2)c(OC(=O)c2cccc([N+](=O)[O-])c2)c1,4µM*,9%,7%,?,10%
C/C(=N\OCc1nc2ccccc2c(=O)n1/N=C/c1cc([N+](=O)[O-])ccc1O)c1ccccc1,.,-5%,47%,14µM*[quencher],?
CCN1CCN(Cc2nc3cc(NC(=O)c4cc(OC)c(OC)c(OC)c4)ccc3n2CC)CC1,3%,-3%,.,2%,.
CCOC(=O)c1ccoc1CSCc1ccc(C(=O)OC)o1,25µM*,?,22%,-28%,-13%
CCOc1ccccc1-c1noc(CSc2nnc(-c3ccncc3)n2-c2ccc(F)cc2)n1,-14%,2%,.,-16%,.
COc1ccc(C2N(c3ccc(C)cc3)CCN2c2ccc(C)cc2)cc1O,?,12%,2%,25µM*[quencher],-10%
C=CCc1cccc2cc(-c3nc4ccc(C(=O)O)cc4[nH]3)c(=O)oc12,?,6%,.,10%,.
Cc1ccc(Nc2ncnc3onc(C)c23)cc1Cl,-7%,-8%,.,-15%,.
O=C(CCSCc1cnn(-c2ccccc2)c1-n1cccc1)NCc1ccccc1F,-8%,-5%,.,-24%,.
CC1(OC(=O)CCc2ccccc2)C(=O)C=C2C=C(c3ccc(C#N)cc3)N(CCN3CCOCC3)C=C2C1=O (stereo not drawn),?,?,0%[14.2 µM],1%[11.6 µM],13µM*
O=C1C=C(O)c2cccc(O)c2C1=O,?,-5%,-8%,-14%,7.9µM*
Nc1n[nH]c(=S)n1/N=C1/C(=O)Nc2ccccc21,18µM*,?,-7%,-25%,7.1µM*
SMILES,Tau fibril ThT,Tau FP inhib,RGS12 GoLoco inh,Tau fluor cs,JMJD2E inh
COc1ccc2c(c1)Cc1sc(NC(=O)c3cccc(Br)c3)nc1-2,4µM*,-6%,.,?,.
O=C(Nc1ccc2ccccc2c1)c1ccc(Cl)cc1Cl,?,-5%,12%,-27%,?
COC(=O)c1ccc(COc2ccc(/C=N/Nc3cccc(C(=O)O)c3)cc2)cc1,16µM*,-3%,4%,?,-29%
Nc1nc(Nc2ccc(Cl)cc2)nc(NCc2ccco2)c1[N+](=O)[O-],?,16µM*,4%,?,-1%
COc1ccc(NC(=O)C2CCN(S(=O)(=O)c3cc(-c4noc(C)n4)ccc3C)CC2)cc1,-5%,14%,.,-21%,.
O=C(/C=C/c1ccc(O)c(O)c1)OC1C[C@](O)(C(=O)O)C[C@@H](O)[C@H]1O (stereo partly drawn),.,.,-26%,.,.
CCOC(=O)C1=C(C)c2ccccc2N(C(=O)OC)C1(C)C(=O)OCC (stereo not drawn),?,0%[81.3 µM],-11%[88.7 µM],-11%[81.3 µM],.
CC(NC(=O)CSc1n[nH]c(-c2ccccc2Cl)n1)c1nc2ccccc2n1C (stereo not drawn),4%,-5%,.,4%,.
Cc1nn(-c2ccccc2)c(-n2cccc2)c1C(=O)NCCCN1CCN(c2ccccc2F)CC1,-10%,-6%,.,-14%,.
COc1cc(NC(=O)c2cnc(N)s2)cc(C(=O)Nc2cccc(C(F)(F)F)c2)c1,0%,?,6%,-29%,20µM*
O=C(O)c1ccc(N/N=C/C(Br)=C/c2ccccc2)cc1,14µM*,7%,-11%,?,-6%
Cn1cc(/C=C2\SC(=S)N(NC(=O)c3ccccc3)C2=O)c2ccccc21,?,25µM*,-18%,24%,1%
COc1ccc(OC)c(NC(=O)CN(C)S(=O)(=O)c2ccc3[nH]c4c(c3c2)CCCC4)c1,-1%,7%,.,?,.
C/C(=C\C(=O)c1ccc(F)cc1)Nc1ccc(N2CCOCC2)cc1,3.5µM*,10%,3%,-20%,?
CCOc1cc(CNc2ccc(O)cc2)ccc1OCc1ccc(Cl)cc1Cl,13µM*,22µM*,-29%,?,4.5µM*
CCN(CC)S(=O)(=O)c1cccc(NC(=O)/C=C/c2ccc([N+](=O)[O-])cc2)c1,?,10%,-24%,-25%,-5%
CN(C)c1ccc(NC(=O)c2ccc3nsnc3c2)cc1,7.9µM*,5%,13µM*,-30%,7%
c1ccc(-c2csc(NNC3=NCCCCC3)n2)cc1,25µM*,25µM*,-1%,?,-11%
COc1cccc(CNCCSc2nnnn2-c2ccccc2)c1OC,-5%,1%,.,-9%,.
COc1ccc(-c2onc(C)c2C)cc1S(=O)(=O)N1c2ccccc2CC1C (stereo not drawn),-7%,-4%,.,?,.
